# Laboratory results: PubChem BioAssay (Tox21)
# Inconclusive results are not listed. A number with no mark means an inactive call. Activity calls are given as the source filed them. Calls follow the shape of the full dose curve.
# Target: 5-hydroxytryptamine receptor 2A (Homo sapiens) (UniProt P28223)
# Experiment: 5-hydroxytryptamine receptor 2A (HTR2A) small molecule antagonists, cell-based qHTS assay (AID 1963586); also: nearly all actives have a fitted effect of over 45% in size
# Settings: HTR2A-CHO cells, DOI-induced calcium flux, fluorescence; series mostly up to 61.5 µM; activity, negative = inhibition: at the top concentration
# From the text: National Center for Advancing Translational Sciences [NCATS]
# Division of Preclinical Innovation [DPI]
# U.S. Environmental Protection Agency [EPA]
# National Institutes of Environmental Health Sciences [NIEHS]
# National Toxicology Program [NTP]
# U.S. Food and Drug Administration [FDA]
# The HTR2A receptor is a subtype of the 5-HT2 receptor that belongs to the serotonin receptor family and is a G protein-coupled receptor (GPCR). The HTR2A-CHO cell line stably expressing human 5-hydroxytryptamine receptor 2A (HTR2A) can be used for screening antagonists of interactions between 5-HT2 and its ligands. The HTR2A-CHO calcium flux assay is a homogeneous fluorescence-based assay for detecting the intracellular calcium level using FDSS kinetic plate reader system.
# Tox21 Assay Protocol Summary:
# HTR2A-CHO cells were dispensed at 2000 cells/3uL/well in 1536-well black-clear bottom plates using a Multidrop Dispenser. After the assay plates were incubated at a 37 C/5% CO2 incubator for 18 h, 3 uL of Dye Loading Buffer was transferred to the assay plate by a Flying Reagent Dispenser. The assay plates were incubated at 37 C for 1h. For antagonist mode, 23 nL of compounds dissolved in DMSO, positive controls or DMSO only was transferred to the assay plate by a pin tool. After 5 min incubation at room temperature, 1.5 uL of 4-Iodo-2,5-dimethoxy-alpha-methylbenzeneethanamine hydrochloride (DOI) at 4nM was added to each well. The fluorescence intensity in the plates was measured using FDSS 7000EX kinetic plate reader for 3 min at 1 sec intervals.
# % is scaled to controls: 0 for no effect and ±100 for the full control effect.
# 5-hydroxytryptamine receptor 2A (Homo sapiens), sequence (P28223 whole entry, looked up): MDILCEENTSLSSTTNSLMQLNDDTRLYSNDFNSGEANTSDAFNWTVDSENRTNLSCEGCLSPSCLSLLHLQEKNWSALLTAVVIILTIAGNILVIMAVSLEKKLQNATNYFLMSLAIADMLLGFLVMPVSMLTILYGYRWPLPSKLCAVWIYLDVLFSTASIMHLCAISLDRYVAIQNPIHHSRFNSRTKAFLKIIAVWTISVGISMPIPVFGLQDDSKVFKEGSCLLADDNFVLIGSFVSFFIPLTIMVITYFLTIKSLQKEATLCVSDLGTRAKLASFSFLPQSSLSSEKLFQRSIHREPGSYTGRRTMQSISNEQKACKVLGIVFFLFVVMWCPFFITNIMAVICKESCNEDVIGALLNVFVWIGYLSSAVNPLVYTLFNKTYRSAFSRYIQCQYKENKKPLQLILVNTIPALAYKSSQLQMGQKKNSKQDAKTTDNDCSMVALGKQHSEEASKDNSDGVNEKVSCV
Structure (SMILES),Potency,"activity, negative = inhibition"
OC[C@H]1O[C@@](CO)(O[C@H]2O[C@H](CO)[C@@H](O)[C@H](O)[C@H]2O)[C@@H](O)[C@@H]1O,inactive,
CC(=O)C(C)O (stereo not given),,6.04%
CNC(=O)Nc1ccc(Cl)c(Cl)c1,,-16.5%
COC(=O)c1cc(S(N)(=O)=O)ccc1OC,,-3.77% [at 28.5 µM]
Cc1occc1S,,-3.27%
CCCCCCOC(=O)CC,,-10.4%
COc1cccc(OC)c1,,7.86%
O=C1OC(CN2CCOCC2)CN1/N=C/c1ccc([N+](=O)[O-])o1 (stereo not given),,23.6% [at 28.5 µM]
Cc1cc(C)c(S(=O)(=O)O)cc1N=Nc1cc(S(=O)(=O)O)c2ccccc2c1O,,-0.688%
COC(=O)c1cc(Cl)ccc1NS(=O)(=O)C(F)(F)F,,3.54% [at 28.5 µM]
Brc1cc(Br)cc(Br)c1,,8.33%
CN(C)CCCNCCCN,,25.8%
CCC/C=C/CO,,-1.28%
CCOC(=S)SSC(=S)OCC,,7.93%
O=S(=O)(Oc1ccc(Cl)cc1Cl)c1ccccc1,inactive,
CC1=CC[C@@H](C(C)(C)O)CC1,,1.43%
CCOc1ccc2c(c1)C(C)=CC(C)(C)N2,inactive,
c1ccc2sc(SSN3CCOCC3)nc2c1,inactive,
Nc1cc(C(Cl)=C(Cl)Cl)c(S(N)(=O)=O)cc1S(N)(=O)=O,,1.71% [at 28.5 µM]
CNc1ccccc1,,37.2%

Structure (SMILES),Potency,"activity, negative = inhibition"
CC(=O)NC(Cc1ccccc1)C(=O)O (stereo not given),,3.2% [at 28.5 µM]
CN1CCCC1,,-0.71%
CN1C(=O)CC(C)(c2ccccc2)C1=O (stereo not given),,-18% [at 28.5 µM]
CC(=O)OCC(=O)Nc1cc(C#N)cc(NC(=O)COC(C)=O)c1Cl,,48.9% [at 28.5 µM]
C=CC(=O)OCCCCCCCC,,5.19%
C[C@@H]1O[C@@H](OC[C@H]2O[C@@H](Oc3c(-c4ccc(O)c(O)c4)oc4cc(O)cc(O)c4c3=O)[C@H](O)[C@@H](O)[C@@H]2O)[C@H](O)[C@H](O)[C@H]1O,inactive,
CC(C)(C)c1ccc(O)c(O)c1,inactive,
OCC1(CO)COCOC1,,4.85%
COc1ccc(C#N)cc1,,-12.5%
CC(C)CC(=O)O,,4.88%
O=C(Nc1ccc([N+](=O)[O-])cc1)Nc1ccc([N+](=O)[O-])cc1 (tested in a mixture with another compound),,-1.99% [at 28.5 µM]
CSc1nnc(C(C)(C)C)c(=O)[nH]1,,11.7%
O=C(c1ccccc1)c1ccccc1O,inactive,
CC(=O)OC1CC(C)OC(C)O1 (stereo not given),,2.18%
Cc1cccc(C)c1NC(=O)CN1CCCCCC1,,-7.86% [at 28.5 µM]
CC(O)CCCCn1c(=O)c2c(ncn2C)n(C)c1=O (stereo not given),,3.12% [at 28.5 µM]
CC1=C(O)C(=O)C(C)O1 (stereo not given),,48.7%
CCCCCCC(C)(C)C(=O)O,,17%
CC(CCC(=O)O)C(=O)O (stereo not given),,28.3%
Cc1cc(C)c(C)c(O)c1,,4.36%
